Test results: PubChem BioAssay (Tox21)
Results filed as inconclusive are left out. Calls of active or inactive are those of the source. Unless noted, calls follow the shape of the dose curve; as a rule, active = well fitted curve in the direction sought with a large enough effect in the repeat runs; inconclusive = weak or mixed curves; inactive = no such curve, though single readings can be large; an effect the other way counts as inactive or inconclusive.

Columns and labels:
[1] = qHTS assay to identify small molecule agonists of the sonic hedgehog signaling (Shh) pathway - cell viability counter screen (AID 1259366); also: nearly all actives have a fitted effect of over 50% in size
How it was run: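 Viability measured fluorometrically (CellTiter-Fluor, 1hr, 37C) in 3T3 Gli1-Luc reporter cells after 23hr compound exposure within a 24hr incubation at 37C/5% CO2.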

[2] = qHTS assay to identify small molecule antagonists of the sonic hedgehog signaling (Shh) pathway - cell viability counter screen (AID 1259367); also: nearly all actives have a fitted effect of over 55% in size
How it was run: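 After a 4 hr settling period, 3T3 Gli1-Luc cells were treated with DMSO-dissolved chemicals and conditioned medium, kept 24 hr at 37C in 5% CO2, and assayed for viability by CellTiter-Fluor fluorescence following 1 hr reagent incubation.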

[3] = qHTS assay to identify small molecule agonists of the sonic hedgehog signaling (Shh) pathway (AID 1259368; calls by dose curve;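 also: NIH/3T3-derived 3T3Gli1-Luc cells carrying a stable Gli1-driven firefly luciferase reporter; series mostly up to about 92 µM; nearly all actives have a fitted effect of over 15% in size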)
How it was run: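 Luminescent signal was taken as a measure of Gli1-controlled luciferase expression in stably transfected NIH/3T3-derived cells that had been treated for 24 hr with compounds delivered in DMSO.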

[4] = qHTS assay to identify small molecule antagonists of the sonic hedgehog signaling (Shh) pathway (AID 1259369; calls by dose curve; also: nearly all actives have a fitted effect of over 45% in size)
How it was run: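 Screening used 3T3Gli1-Luc cells at 2,000 per well, compounds delivered in DMSO, and conditioned medium as agonist stimulus; plates incubated 24hr at 37 C and 5% CO2 before a 30min luciferase step.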

[5] = target: Estrogen receptor beta (Homo sapiens) (UniProt Q92731); test: qHTS assay to identify small molecule agonists of the estrogen receptor beta (ER-beta) signaling pathway (AID 1259377; active = well fitted activation curve with a large enough effect in the signal ratio in the repeat runs, not every such curve was filed as active; the % refers to the signal ratio)
How it was run: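 A UAS-controlled beta-lactamase reporter in ER-beta-UAS-bla HEK293T cells reports receptor activation. Compounds act for 16 hr at 37C in 2% charcoal-stripped serum, and a FRET substrate is read by fluorescence after 2 hours.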

[6] = target: Estrogen receptor beta (Homo sapiens) (UniProt Q92731); test: qHTS assay to identify small molecule antagonists of the estrogen receptor beta (ER-beta) signaling pathway (AID 1259378; active = well fitted inhibition curve with a large enough effect in the signal ratio in the repeat runs, not every such curve was filed as active; the % refers to the signal ratio)
How it was run: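 ER-beta-UAS-bla HEK293T (GripTite) cells in 2% charcoal-stripped FBS medium were preincubated 6 hr at 37C, dosed with compound, then stimulated with 1 nM E2 (final) for 16 hr; beta-lactamase reporter read by B/G FRET fluorescence after 2 hr substrate loading.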

[7] = qHTS assay to identify small molecule agonists of the androgen receptor (AR) signaling pathway in the presence of an antagonist - cell viability counter screen (AID 1259379);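 also: MDA-kb2 human breast cancer cells carrying an MMTV luciferase reporter; series mostly up to about 92 µM; nearly all actives have a fitted effect of over 25% in size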
How it was run: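 In MDA-kb2 cells (human breast carcinoma, MMTV-luciferase), compounds at 15 concentrations plus 3.0uM nilutamide; 16 hr, 37C, 0% CO2; CellTiter-Fluor fluorescence read for viability.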

[8] = qHTS assay to identify small molecule agonists of the estrogen receptor beta (ER-beta) signaling pathway - cell viability counter screen (AID 1259380); also: nearly all actives have a fitted effect of over 30% in size
How it was run: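 Viability of ER-beta-UAS-bla HEK293T cells was determined by CellTiter-Glo luminescence following 16 hr treatment with test compounds at 37C.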

[9] = qHTS assay to identify small molecule antagonists of the estrogen receptor beta (ER-beta) signaling pathway - cell viability counter screen (AID 1259382); also: series mostly up to about 92 µM; nearly all actives have a fitted effect of over 55% in size
How it was run: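 Tox21 10K library tested in qHTS format on ER-beta-bla HEK293T cells stimulated with 1nM E2; 16 hr treatment at 37C. Same-well CellTiter-Glo luminescence served as the cell viability measure.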

[10] = target: Estrogen receptor (Homo sapiens) (UniProt P03372); test: qHTS assay to identify small molecule agonists of the estrogen receptor alpha (ER-alpha) signaling pathway in the presence of an antagonist (AID 1259383; calls by dose curve; also: top concentration of the series differs between compounds; nearly all actives have a fitted effect of over 15% in size)
How it was run: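 In VM7Luc4E2 cells, 4,000 per well, compounds at 15 concentrations were co-incubated 22hr at 37C with 10.0nM final ICI-182,780. Luminescence from the stably transfected 4×ERE-luciferase reporter was recorded 30min after ONE-Glo addition.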

[11] = qHTS assay to identify small molecule agonists or antagonists of the thyroid stimulating hormone receptor (TSHR) signaling pathway - wild type cell line counter screen (AID 1259384; calls by dose curve)
How it was run: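 Wild-type HEK293 cells were plated 18 h at 37 C/5% CO2, pin-dosed with compound plus Ro20-1724 medium, held 30 min at room temperature, then given cAMP-d2 and anti-cAMP-cryptate; fluorescence was read after 1 h. Fifteen concentrations, triplicate.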

[12] = target: Thyrotropin receptor (Homo sapiens) (UniProt P16473); test: qHTS assay to identify small molecule antagonists of the thyroid stimulating hormone receptor (TSHR) signaling pathway (AID 1259385; calls by dose curve; also: nearly all actives have a fitted effect of over 20% in size)
How it was run: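 TSHR-HEK293 cells were plated and held 18 h at 37C/5% CO2, then given compound plus Ro20-1724 and stimulated with TSH at 1.5 ng/mL final. After 30 min at room temperature, cAMP was detected with cAMP-d2/anti-cAMP-cryptate (1 h) by fluorescence.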

[13] = qHTS assay to identify small molecule agonists of the estrogen receptor alpha (ER-alpha) signaling pathway in the presence of an antagonist - cell viability counter screen (AID 1259386);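 also: series mostly up to about 92 µM; cells exposed to compounds for 22 h at 37 °C before the viability read; nearly all actives have a fitted effect of over 30% in size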
How it was run: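 Fluorescent CellTiter-Fluor viability signal from VM7Luc4E2 cells, with the reagent added during the final hour of a 22hr compound exposure at 37C in the presence of 10.0nM ICI-182,780.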

[14] = target: Progesterone receptor (Homo sapiens) (UniProt P06401); test: qHTS assay to identify small molecule agonists of the progesterone receptor (PR) signaling pathway (AID 1346784; calls by dose curve; also: nearly all actives have a fitted effect of over 30% in size)
How it was run: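 Agonist mode, quantitative HTS format in a HEK 293T line expressing a UAS-controlled beta-lactamase reporter; 16 hr compound exposure at 37C in 2% charcoal-stripped FBS, then LiveBLAzer B/G FRET fluorescence.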

[15] = target: Progesterone receptor (Homo sapiens) (UniProt P06401); test: qHTS assay to identify small molecule antagonists of the progesterone receptor (PR) signaling pathway (AID 1346795; active = well fitted inhibition curve with a large enough effect in the signal ratio in the repeat runs, not every such curve was filed as active; the % refers to the signal ratio)
How it was run: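 HEK293T PR-UAS-bla reporter cells in charcoal-stripped serum (2%) received compound after a 6 hr settling period, followed by R5020 agonist at 1 nM final; 16 hr incubation preceded the FRET substrate step and fluorescence measurement.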

[16] = qHTS assay to identify small molecule antagonists of the progesterone receptor (PR) signaling pathway - cell viability counter screen (AID 1346798); also: series mostly up to about 92 µM; nearly all actives have a fitted effect of over 50% in size
How it was run: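 Same-well multiplex: after 16 hr at 37C with compound and R5020 stimulation, HEK293T cells carrying a UAS-bla reporter received LiveBLAzer substrate (2 hr RT), then CellTiter-Glo (30 min RT) for luminescent viability.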

[17] = qHTS assay to identify small molecule agonists of the progesterone receptor (PR) signaling pathway - cell viability counter screen (AID 1346799; calls by dose curve; also: nearly all actives have a fitted effect of over 45% in size)
How it was run: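 Counter screen for cytotoxicity: compound-treated PR-UAS-bla HEK293T cells (16 hr, 37C, 5% CO2) were assayed with CellTiter-Glo, luminescence measured after 30 min at room temperature.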

[18] = qHTS assay to identify small molecule agonists of the TGF-beta/Smad signaling pathway - cell viability counter screen (AID 1346829); also: top concentration of the series differs between compounds; nearly all actives have a fitted effect of over 45% in size
How it was run: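 Luminescence from CellTiter-Glo, read after a 30 min room-temperature incubation, gives cell viability of SBE-bla HEK 293T cells treated 5 hr with compounds at 37 C.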

[19] = qHTS assay to identify small molecule antagonists of the TGF-beta/Smad signaling pathway - cell viability counter screen (AID 1346824); also: nearly all actives have a fitted effect of over 50% in size
How it was run: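 SBE-bla HEK 293T cells were plated overnight at 37 C, then given compounds in DMSO plus TGF-beta1 (added as 0.25 ng/mL solution) for 5 hr. After the bla read, CellTiter-Glo was added to the same wells and luminescence read after 30 min at room temperature.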
% is scaled to controls: 0 for no effect and ±100 for the full control effect.

Chain of Estrogen receptor (Homo sapiens) (P03372 whole entry, looked up): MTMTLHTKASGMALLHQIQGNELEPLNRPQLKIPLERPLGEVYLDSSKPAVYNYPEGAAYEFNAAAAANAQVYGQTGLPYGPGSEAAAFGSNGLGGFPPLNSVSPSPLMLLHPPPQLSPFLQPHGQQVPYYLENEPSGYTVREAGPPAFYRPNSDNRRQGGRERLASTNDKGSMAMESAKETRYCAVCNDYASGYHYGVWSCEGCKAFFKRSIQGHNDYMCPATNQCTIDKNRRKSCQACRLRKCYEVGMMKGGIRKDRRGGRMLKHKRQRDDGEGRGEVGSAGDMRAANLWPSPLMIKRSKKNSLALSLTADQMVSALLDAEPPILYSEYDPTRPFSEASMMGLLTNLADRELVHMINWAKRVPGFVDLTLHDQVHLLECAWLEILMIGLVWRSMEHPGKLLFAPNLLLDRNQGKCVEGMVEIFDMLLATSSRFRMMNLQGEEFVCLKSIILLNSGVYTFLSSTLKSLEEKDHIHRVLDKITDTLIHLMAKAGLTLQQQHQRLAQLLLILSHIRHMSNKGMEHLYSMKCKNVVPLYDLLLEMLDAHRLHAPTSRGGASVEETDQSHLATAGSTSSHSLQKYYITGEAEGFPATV
Chain of Estrogen receptor beta (Homo sapiens) (Q92731 whole entry, looked up): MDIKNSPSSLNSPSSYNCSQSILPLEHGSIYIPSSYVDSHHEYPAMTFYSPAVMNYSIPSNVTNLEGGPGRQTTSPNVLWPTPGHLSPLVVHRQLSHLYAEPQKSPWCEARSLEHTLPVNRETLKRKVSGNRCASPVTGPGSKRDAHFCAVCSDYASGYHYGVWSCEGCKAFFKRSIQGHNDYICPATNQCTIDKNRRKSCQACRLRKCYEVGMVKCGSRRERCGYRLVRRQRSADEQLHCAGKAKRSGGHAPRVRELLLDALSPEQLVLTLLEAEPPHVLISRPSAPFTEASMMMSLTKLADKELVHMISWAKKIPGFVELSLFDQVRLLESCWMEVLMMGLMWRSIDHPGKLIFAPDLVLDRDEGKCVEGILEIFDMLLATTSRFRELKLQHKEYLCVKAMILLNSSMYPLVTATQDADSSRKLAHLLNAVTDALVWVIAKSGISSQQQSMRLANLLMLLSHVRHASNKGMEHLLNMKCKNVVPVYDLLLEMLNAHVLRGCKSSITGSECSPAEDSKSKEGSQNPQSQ
Chain of Thyrotropin receptor (Homo sapiens) (P16473 whole entry, looked up): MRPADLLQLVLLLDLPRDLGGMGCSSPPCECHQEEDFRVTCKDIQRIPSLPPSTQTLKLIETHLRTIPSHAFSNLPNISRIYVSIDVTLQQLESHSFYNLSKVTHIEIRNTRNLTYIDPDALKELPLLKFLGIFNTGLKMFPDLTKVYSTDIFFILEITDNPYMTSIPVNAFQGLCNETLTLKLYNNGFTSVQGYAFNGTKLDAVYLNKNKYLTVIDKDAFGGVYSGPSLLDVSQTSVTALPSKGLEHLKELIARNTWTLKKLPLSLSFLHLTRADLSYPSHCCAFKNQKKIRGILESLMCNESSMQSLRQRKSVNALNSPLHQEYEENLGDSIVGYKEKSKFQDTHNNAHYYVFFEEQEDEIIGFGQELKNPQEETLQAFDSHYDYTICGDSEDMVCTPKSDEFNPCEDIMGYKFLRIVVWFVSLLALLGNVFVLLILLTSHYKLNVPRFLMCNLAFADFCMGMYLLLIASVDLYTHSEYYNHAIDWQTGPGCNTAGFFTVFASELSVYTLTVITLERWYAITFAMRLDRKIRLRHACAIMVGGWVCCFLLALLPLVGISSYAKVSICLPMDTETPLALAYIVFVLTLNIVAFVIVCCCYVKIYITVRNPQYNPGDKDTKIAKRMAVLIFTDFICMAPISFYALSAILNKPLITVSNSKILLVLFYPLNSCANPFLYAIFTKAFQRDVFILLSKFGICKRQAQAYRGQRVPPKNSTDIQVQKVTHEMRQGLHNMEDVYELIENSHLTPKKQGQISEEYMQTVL
Chain of Progesterone receptor (Homo sapiens) (P06401 whole entry, looked up): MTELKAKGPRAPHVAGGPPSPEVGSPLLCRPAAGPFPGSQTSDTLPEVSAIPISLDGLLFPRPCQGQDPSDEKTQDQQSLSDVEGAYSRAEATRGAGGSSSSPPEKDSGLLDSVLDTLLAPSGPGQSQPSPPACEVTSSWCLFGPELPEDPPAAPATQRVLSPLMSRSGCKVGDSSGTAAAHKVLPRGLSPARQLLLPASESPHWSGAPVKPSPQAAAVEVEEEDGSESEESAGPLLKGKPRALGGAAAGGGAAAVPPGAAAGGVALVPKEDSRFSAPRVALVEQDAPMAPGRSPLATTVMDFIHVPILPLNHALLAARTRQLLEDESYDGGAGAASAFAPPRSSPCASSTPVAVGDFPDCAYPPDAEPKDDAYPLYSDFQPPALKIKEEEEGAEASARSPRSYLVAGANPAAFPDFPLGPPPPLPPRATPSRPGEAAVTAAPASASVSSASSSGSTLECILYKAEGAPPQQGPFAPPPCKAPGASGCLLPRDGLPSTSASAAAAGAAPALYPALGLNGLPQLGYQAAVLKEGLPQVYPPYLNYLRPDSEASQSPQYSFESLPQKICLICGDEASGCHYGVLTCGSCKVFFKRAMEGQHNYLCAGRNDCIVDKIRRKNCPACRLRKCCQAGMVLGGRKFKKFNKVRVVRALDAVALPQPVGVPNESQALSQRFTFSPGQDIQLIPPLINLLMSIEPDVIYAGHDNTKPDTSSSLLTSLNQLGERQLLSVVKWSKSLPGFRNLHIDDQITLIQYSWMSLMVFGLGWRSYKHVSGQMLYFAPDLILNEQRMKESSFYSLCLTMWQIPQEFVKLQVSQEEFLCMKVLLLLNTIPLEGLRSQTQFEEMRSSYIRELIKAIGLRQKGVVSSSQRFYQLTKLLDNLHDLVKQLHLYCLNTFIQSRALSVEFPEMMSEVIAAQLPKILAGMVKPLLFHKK

CC/C=C/CCCCCCCCCCOC(C)=O
inactive: outcome [1] | outcome [2] | outcome [3] | Potency [4] | Potency [5] | outcome [6] | outcome [7] | Potency [8] | outcome [9] | Potency [10] | outcome [11] | outcome [12] | outcome [13] | Potency [14] | Potency [15] | outcome [16] | Potency [17] | outcome [18]

CCCC(=O)OC
inactive: outcome [1] | outcome [2] | outcome [3] | Potency [4] | Potency [5] | outcome [6] | outcome [7] | Potency [8] | outcome [9] | Potency [10] | outcome [11] | outcome [12] | outcome [13] | outcome [16] | Potency [17] | outcome [18]

CCCCN(CCCC)CCCCCCN(CCCC)CCCC
inactive: outcome [1] | outcome [2] | outcome [3] | Potency [4] | Potency [5] | outcome [6] | outcome [7] | Potency [8] | outcome [9] | Potency [10] | outcome [11] | outcome [12] | outcome [13] | Potency [15] | outcome [16] | outcome [19]

CNC(C)=O
inactive: outcome [1] | outcome [2] | outcome [3] | Potency [4] | Potency [5] | outcome [6] | outcome [7] | Potency [8] | outcome [9] | Potency [10] | outcome [11] | outcome [12] | outcome [13] | Potency [14] | Potency [15] | outcome [16] | outcome [18]

Cc1ccc(N)nc1
inactive: outcome [1] | outcome [2] | outcome [3] | Potency [4] | Potency [5] | outcome [6] | outcome [7] | Potency [8] | outcome [9] | Potency [10] | outcome [11] | outcome [12] | outcome [13] | Potency [14] | Potency [15] | outcome [16] | Potency [17] | outcome [19] | outcome [18]

NCC1CCC(C(=O)Oc2ccc(CCC(=O)O)cc2)CC1 (configuration not stated)
inactive: outcome [1] | outcome [2] | outcome [3] | Potency [4] | Potency [5] | outcome [6] | outcome [7] | Potency [8] | outcome [9] | Potency [10] | outcome [11] | outcome [12] | outcome [13] | Potency [15] | outcome [16] | Potency [17] | outcome [19] | outcome [18]

Cc1cc(=O)oc2cc(O[C@@H]3SC[C@@H](O)[C@H](O)[C@H]3O)ccc12
inactive: outcome [1] | outcome [2] | outcome [3] | Potency [4] | Potency [5] | outcome [6] | outcome [7] | Potency [8] | outcome [9] | Potency [10] | outcome [11] | outcome [12] | outcome [13] | Potency [14] | outcome [16] | Potency [17] | outcome [19] | outcome [18]

C=CC(=O)OCC[N+](C)(C)C
inactive: outcome [1] | outcome [2] | outcome [3] | Potency [4] | Potency [5] | outcome [6] | outcome [7] | Potency [8] | outcome [9] | Potency [10] | outcome [11] | outcome [12] | outcome [13] | Potency [14] | Potency [15] | outcome [16] | outcome [19] | outcome [18]

O=C(O)/C=C(\CC(=O)O)C(=O)O
inactive: outcome [1] | outcome [2] | outcome [3] | Potency [4] | Potency [5] | outcome [6] | outcome [7] | Potency [8] | outcome [9] | Potency [10] | outcome [11] | outcome [12] | outcome [13] | Potency [14] | Potency [15] | Potency [17] | outcome [19] | outcome [18]

CCCCC(CC)CCC(CC(C)C)OS(=O)(=O)O (configuration not stated)
inactive: outcome [1] | outcome [2] | outcome [3] | Potency [4] | Potency [5] | outcome [6] | outcome [7] | Potency [8] | outcome [9] | Potency [10] | outcome [11] | outcome [12] | outcome [13] | Potency [15] | outcome [16] | Potency [17] | outcome [18]

CCC(C)SSC(C)CC (configuration not stated)
inactive: outcome [1] | outcome [2] | outcome [3] | Potency [4] | Potency [5] | outcome [6] | outcome [7] | Potency [8] | outcome [9] | Potency [10] | outcome [12] | outcome [13] | Potency [14] | Potency [15] | outcome [16] | outcome [19] | outcome [18]

CCCC(=O)C(CC)Sc1ccoc1C (configuration not stated)
inactive: outcome [1] | outcome [2] | outcome [3] | Potency [4] | Potency [5] | outcome [6] | outcome [7] | Potency [8] | outcome [9] | Potency [10] | outcome [11] | outcome [12] | outcome [13] | Potency [14] | Potency [15] | outcome [16] | outcome [19]

CC/C=C\CCCCCCCCCCOC(C)=O
inactive: outcome [1] | outcome [2] | outcome [3] | Potency [4] | Potency [5] | outcome [6] | outcome [7] | Potency [8] | outcome [9] | Potency [10] | outcome [11] | outcome [12] | outcome [13] | Potency [14] | outcome [16] | Potency [17] | outcome [19] | outcome [18]

C[C@@H]1NC(=O)[C@@H](N)CNC(=O)[C@H](C2CCNC(N)=N2)NC(=O)/C(=C/NC(N)=O)NC(=O)[C@H](CNC(=O)C[C@@H](N)CCCN)NC1=O (some centres not stated)
inactive: viability change, negative = cytotoxic [1] -4% [at 0.349 µM] | viability change, negative = cytotoxic [2] 1.74% [at 0.349 µM] | activity change [3] 0.0291% [at 0.349 µM] | activity change, negative = inhibition [4] 22.6% [at 0.349 µM] | activation [5] 1.61% [at 0.348 µM] | activity, negative = inhibition [6] -0.409% [at 0.349 µM] | activity change, negative = cytotoxicity [7] 5.61% [at 0.35 µM] | activity change, negative = cytotoxicity [8] 11.9% [at 0.349 µM] | activity change, negative = cytotoxicity [9] 4.08% [at 0.349 µM] | activation [10] 1.04% [at 0.349 µM] | cAMP activity change [11] -0.133% [at 0.349 µM] | activity change, negative = inhibition [12] 2.75% [at 0.349 µM] | activity change, negative = cytotoxicity [13] -0.264% [at 0.349 µM] | activation [14] -1.98% [at 0.349 µM] | activity change, negative = inhibition [15] 9.13% [at 0.348 µM] | activity change, negative = cytotoxicity [16] 0.0667% [at 0.348 µM] | viability change, negative = cytotoxic [19] 13.5% [at 0.29 µM]

Cc1ccc(NC(N)=O)cc1
inactive: outcome [1] | outcome [2] | outcome [3] | Potency [4] | Potency [5] | outcome [6] | outcome [7] | Potency [8] | outcome [9] | Potency [10] | outcome [11] | outcome [13] | Potency [14] | Potency [15] | outcome [16] | Potency [17] | outcome [19] | outcome [18]
